# Data reported in PubChem BioAssay AID504710 (Sanford-Burnham Center for Chemical Genomics, 2011).
# Unmarked numbers belong to inactive results. Activity calls are given as the source filed them.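 The calls were made as follows: active = inhibition reaching about 16% in any single replicate (limit read from the data); inactive = the rest.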
# Molecular target: Hexokinase HKDC1 (Homo sapiens) (UniProt Q2TB90)
# Assay: compounds lowering human HKDC1 activity – biochemical, single concentration, confirmation (AID 504710)
# Details: recombinant HKDC1, G6PDH/diaphorase/resazurin fluorescence; at 20 µM; hits give high values
# Hexokinase HKDC1 (Homo sapiens), sequence (Q2TB90 whole entry, looked up): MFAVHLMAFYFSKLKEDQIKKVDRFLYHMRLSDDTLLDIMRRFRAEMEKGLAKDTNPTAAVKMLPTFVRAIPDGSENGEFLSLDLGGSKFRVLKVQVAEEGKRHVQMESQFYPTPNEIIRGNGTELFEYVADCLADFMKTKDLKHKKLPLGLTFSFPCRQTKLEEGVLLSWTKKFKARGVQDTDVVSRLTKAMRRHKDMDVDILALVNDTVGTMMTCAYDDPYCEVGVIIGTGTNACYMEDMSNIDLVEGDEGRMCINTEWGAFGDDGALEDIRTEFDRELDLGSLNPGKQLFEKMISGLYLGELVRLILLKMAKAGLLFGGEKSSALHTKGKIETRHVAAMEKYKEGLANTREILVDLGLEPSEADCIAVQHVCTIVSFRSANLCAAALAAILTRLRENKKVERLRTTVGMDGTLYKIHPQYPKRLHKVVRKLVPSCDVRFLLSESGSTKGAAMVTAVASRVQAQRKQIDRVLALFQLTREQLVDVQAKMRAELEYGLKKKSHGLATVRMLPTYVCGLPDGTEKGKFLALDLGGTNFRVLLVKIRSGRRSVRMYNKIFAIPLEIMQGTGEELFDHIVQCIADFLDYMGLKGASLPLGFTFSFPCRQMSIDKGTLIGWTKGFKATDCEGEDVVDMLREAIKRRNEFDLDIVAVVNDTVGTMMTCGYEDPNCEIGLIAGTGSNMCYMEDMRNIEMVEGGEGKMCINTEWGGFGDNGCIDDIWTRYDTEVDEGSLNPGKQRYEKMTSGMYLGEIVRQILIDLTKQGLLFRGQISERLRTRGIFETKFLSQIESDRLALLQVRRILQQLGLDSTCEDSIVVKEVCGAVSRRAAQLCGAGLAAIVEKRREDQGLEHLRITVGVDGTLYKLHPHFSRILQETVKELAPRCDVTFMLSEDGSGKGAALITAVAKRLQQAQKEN
row,SMILES,inhibition
1,S=C1Cc2ccccc2N1,-192%
2,Cc1ccc(N=Nc2ccc(O)c3ncccc23)cc1C,-40.4%
3,COC(=O)c1ccc(NCc2cc(O)ccc2O)cc1,65.1% (active)
4,C=CCn1c(SCC(=O)Nc2sc3c(c2C#N)CCC(C)C3)nc2cc(C(=O)O)ccc2c1=O (stereo unspecified),32.7% (active)
5,CCOC(=O)c1ccc(NC2=CC(=O)C(=O)c3ccccc32)cc1,27.6% (active)
6,O=C(CN(C(=O)CCC(=O)Nc1ccccn1)c1ccc2c(c1)OCO2)NCc1ccc(F)cc1,31.3% (active)
7,O=C1C(Cl)=C(Oc2ccccc2)C(=O)c2ccccc21,77.7% (active)
8,CN(C)c1ccc(Cc2cc3c(O)ccc(O)c3cc(Cc3ccc(N(C)C)cc3)c2=O)cc1,44.7% (active)
9,Fc1ccc(N=C2NN=C(c3cc(F)ccc3F)CS2)cc1,-132%
10,CNCc1ccccc1Sc1cc(O)ccc1O,64.6% (active)
11,CCOC(=O)c1c(C)[nH]c(C2=NNC(=Nc3ccccc3OC)SC2)c1C,-86.4%
12,Cn1c2ccccc2c(=O)c2c(=O)n(-c3ccc(F)cc3)c(-c3cccs3)nc21,66% (active)
13,NC1=CC(=O)C(=O)c2ccccc21,48.7% (active)
14,COc1ccc(OC)c2[nH]c(=O)c(CCNC(=O)c3cc4ccccc4o3)cc12,59.6% (active)
15,Cc1nc([N+](=O)[O-])c(Br)n1CC(=O)c1ccc2ccccc2c1,40.1% (active)
16,COc1cc(C2c3c([nH]c(=O)[nH]c3=O)Nc3ccc4ccccc4c32)cc(OC)c1OC (stereo unspecified),43.5% (active)
